Assay outcomes from PubChem BioAssay.
FLuc counter: counter-screen for miR-21 project: firefly luciferase inhibitors or activators | Potency, µM (titrated, usually from 57.5 µM), inactives show at the top dose activity change, negative = inhibition, hits mostly inhibitors | 360,000 compounds, 6.9% hits | P08659 | purified FLuc, Km substrates, luminescence inhibition;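 further: plate controls were vehicle for no effect and reference inhibitor for full effect; nearly all actives have a fitted effect of over 55% in size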
Target sequence (P08659 whole entry, looked up): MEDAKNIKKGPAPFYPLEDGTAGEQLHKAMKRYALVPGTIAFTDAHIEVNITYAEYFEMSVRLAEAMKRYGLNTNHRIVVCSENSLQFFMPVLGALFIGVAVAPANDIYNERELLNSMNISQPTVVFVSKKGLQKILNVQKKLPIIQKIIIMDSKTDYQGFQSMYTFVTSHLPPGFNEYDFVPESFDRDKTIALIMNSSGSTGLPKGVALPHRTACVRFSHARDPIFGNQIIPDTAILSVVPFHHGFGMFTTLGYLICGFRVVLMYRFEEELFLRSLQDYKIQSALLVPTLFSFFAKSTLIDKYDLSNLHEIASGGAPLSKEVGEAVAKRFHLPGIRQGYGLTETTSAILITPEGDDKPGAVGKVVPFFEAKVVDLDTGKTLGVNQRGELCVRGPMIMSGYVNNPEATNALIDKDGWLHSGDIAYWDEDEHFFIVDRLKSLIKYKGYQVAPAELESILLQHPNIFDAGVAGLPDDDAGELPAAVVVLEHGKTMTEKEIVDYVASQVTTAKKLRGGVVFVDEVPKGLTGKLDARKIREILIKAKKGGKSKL
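Purified P. pyralis luciferase, 10 nM final, with Km-level 10 uM D-luciferin and 10 uM ATP in 50 mM Tris acetate pH 7.5, 10 mM Mg acetate, 0.01% Tween-20, 0.05% BSA; 6-point qHTS titration about 60 µM downward; luminescence read.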
NPC1 prom act: NPC1 promoter activation. Huh7 NPC1 promoter luciferase reporter, 24 h. Potency, µM (highest dose often 9.22 µM), inactives show at the top dose activation, hits mostly activators. 320,000 compounds, 2.4% hits; further: % of control where 0% means no effect; nearly all actives have a fitted effect of over 60% in size
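Luminescence read-out of NPC1 promoter-driven luciferase in stably transfected Huh7 cells; compounds delivered in DMSO and left 24 h at 37C, 5% CO2, qHTS titration format.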
ELG1 DNA repair: ELG1-dependent DNA repair inhibition. 330,000 compounds, 2.3% hits. HEK293T ELG1-luciferase reporter, luminescence, 16 h; DNA damage induced by 5-fluorouridine. AID 504467. Potency, µM (doses to about 46.1 µM), without a hit: top-dose activity change, negative = inhibition, most hits filed as inhibitors; further: on the % scale 0 is the no-effect control and ±100 the full control effect; nearly all actives have a fitted effect of over 55% in size
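Overnight (16 hr) co-exposure of 2,000 cells/well to 5-fluorouridine and compound at 37 °C preceded detection. Luciferase was quantified via ONE-Glo luminescence; loss of signal denotes inhibition.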
SMN2 splice up: increases expression of the SMN2 splice variant | 210,000 compounds, 2.8% hits | Potency, µM (highest dose often 46.1 µM), for inactives: top-dose activity change, positive = activation, usual class: activators | HEK293 SMN2-luciferase splicing reporter, luminescence, 30-36 h; further: % of control where 0% means no effect; nearly all actives have a fitted effect of over 55% in size
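HEK293 cells carry an SMN2 […]–luciferase reporter in which exon 7 inclusion puts luciferase in frame. Cells were plated 10-12 h before compound addition, then incubated 30-36 h at 37C. ONE-Glo luminescence was read; sodium butyrate at 4.5 mM final served as control.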
ELG1 genotoxic: genotoxicity induction in ELG1-luciferase HEK293T cells. HEK293T ELG1-luciferase reporter, luminescence, 16 h. Potency, µM (titrated, usually from 46 µM), for the others: at the top dose activity change, positive = activation, actives largely listed as activators. 330,000 compounds, 1.3% hits. AID 504466; further: % of control where 0% means no effect; nearly all actives have a fitted effect of over 60% in size
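After overnight (16 hr) compound treatment at 37 °C, ELG1-luciferase HEK293T cells were lysed with ONE-Glo; luminescence quantified 30 min later at room temperature.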
Rab9 promoter act: activators of Rab9 promoter. AID 485297. Potency, µM (doses to about 9.22 µM), for inactives: at the top dose activation, negative = inhibition, usual class: activators. 320,000 compounds, 2.8% hits. Huh7 Rab9 promoter-luciferase reporter, luminescence, 24 h; further: % of control where 0% means no effect; nearly all actives have a fitted effect of over 60% in size
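Luminescence from Amplite-detected luciferase (10 minutes, ambient) reports Rab9 promoter activation. Before that, stable Rab9-luciferase Huh7 cells (1500/well, reduced-serum OP-MEM I plus 10% FBS) were exposed to compound for 24 hours at 37C.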
Starred values were filed as active, the others as inactive; ? = inconclusive; / = no result given; [ ] = another dose, or the depositor's remark. Only some compounds are listed: those with a hit (about 9.2% of all), similar ones and a draw of the others. The call rests on the fitted dose curve; in most records, active means well fitted curve in the direction sought with a large enough effect; inconclusive means small, poorly fitted or top-dose-only effect, or another doubt; inactive means no such curve, though single readings can be large; an effect the other way counts as inactive or inconclusive. Potency means the concentration at half of the fitted maximal effect.

SMILES	FLuc counter	NPC1 prom act	ELG1 DNA repair	SMN2 splice up	ELG1 genotoxic	Rab9 promoter act
COC(=O)Nc1ccc(SCC(=O)c2ccc(Cl)cc2)cc1	-1%	0%	7%	-2%	1%	-4%
CCOC(=O)N1CCN(C(=O)c2cc(-c3ccc(OCC)cc3)nc3ccccc23)CC1	0.21µM*	23%	?	13µM*	0%	?
O=c1[nH]c2ccccc2nc1/C=C/c1ccc(O)cc1	6.7µM*	?	?	/	?	3.5µM*
COc1cccc(NC(=O)c2oc3ccccc3c2NC(=O)Cc2cccc(C)c2)c1	-1%	/	/	17%	/	/
COc1ccc(C(=O)CCc2nc3ccccc3s2)cc1	19µM*	15%	?	13%	15%	0%
COc1cc(C2Nc3ccccc3C(=O)N2c2ccccc2)ccc1O (stereo not given)	-8%	27%	?	13%	?	29%
CC(C)CN(C(=O)CSc1nc(N)cc(N)n1)C1CCS(=O)(=O)C1 (stereo not given)	/	/	?	/	-4%	/
COc1cccc(Nc2nnc(-c3cc4ccc(O)cc4oc3=O)s2)c1	-19%	/	/	/	/	/
COc1ccc(/C=C/C(=O)c2ccccc2O)cc1	0.27µM*	19%	?	/	16µM*	24%
O=C(/C=C/c1ccccc1)NC1CCSC1=O (stereo not given)	?	25%	?	16µM*	12%	21%
O=c1cc(N2CCN(c3cccc(Cl)c3)CC2)[nH]c(=O)n1C1CCCCC1	0%	3%	11%	7.9µM*	?	-33%
CC(C)(Oc1ccc(Br)cc1Cl)C(=O)Nc1ccon1	-3%	-1%	1%	/	-2%	-2%[1.84 µM]
Cc1oc(=O)c(NC(=O)c2ccccc2)cc1C(=O)c1ccccc1	15µM*	?	?	26%	?	2.2µM*
Cc1cc(C)c(S(=O)(=O)NCC(c2ccco2)N2CCOCC2)c(C)c1 (stereo not given)	4%	/	/	/	/	/
Cc1ccccc1OCC(=O)Nc1ccc([N+](=O)[O-])cc1	-2%	13%	2%	/	6%	15%
Cc1noc(C)c1-c1cc(NCc2ccccc2)ncn1	/	/	/	29%	/	/
O=[N+]([O-])c1c(NCCCO)cc(N2CCN(Cc3ccc4c(c3)OCO4)CC2)c2nonc12	-1%	-2%	23µM*	-75%	-6%	-3%
C/C=C\C=C\C(=O)Nc1cccc(C2=NOC3(C2)C[C@H](C(N)=O)N(C(=O)c2ccccc2C(=O)c2ccccc2)C3)c1 (stereo not given in full)	21µM*	3%	?	/	-2%	-5%
OCc1cn(-c2ccccc2)nc1-c1ccc2c(c1)OCCO2	21µM*	?	?	-26%	5%	?
Cc1ccnc(N/N=C/c2ccco2)n1	17µM*	?	?	?	?	26%
CCC(NC(=O)CNC(=O)c1ccc2c(c1)OCO2)c1ccc(Br)cc1 (stereo not given)	0%	0%	-5%	/	-1%	-3%
C/C(=N\NC(=O)c1cccc(N/N=C(\C)c2cc(O)ccc2O)c1)c1cc(O)ccc1O	12µM*	-18%	16µM*	-56%	-15%	-35%
COc1cc(NC(=O)C2CCCCC2)c2ncccc2c1	15µM*	6%	14%	-6%	2%	16%
O=c1c2ccccc2oc2ccc(NCCCn3ccnc3)cc12	1.7µM*	1.4µM*	?	/	?	1.1µM*
O=Cc1ccc(OCc2cccc(C(F)(F)F)c2)cc1O	?	1%	8%	24%	0%	6%
SMILES	FLuc counter	NPC1 prom act	ELG1 DNA repair	SMN2 splice up	ELG1 genotoxic	Rab9 promoter act
Oc1ccc(N=Nc2ccc3c(c2)OCCO3)c2cccnc12	6µM*	-28%	?	-55%	7%	-35%
Cc1cc(N/N=C/c2ccc(O)cc2O)nc(-n2nc(C)cc2C)n1	-9%	-32%	23µM*	-91%	-7%	-43%
C[C@H]1CN([C@@H](C)CO)C(=O)c2cc(NC(=O)C3CCCCC3)ccc2O[C@H]1CN(C)C(=O)Nc1ccc2c(c1)OCO2	/	/	1.3µM*	/	1%	/
O=C(O)c1cc(-c2cccs2)nc2cc3c(cc12)OCCO3	9.5µM*	3%	?	?	10%	-1%
O=C(Cc1ccc([N+](=O)[O-])cc1)N/N=C/c1cccs1	2%	-1%	-2%	/	-3%	10%
COCCNC(=O)c1ccc2ccccc2n1	-6%	14%	6%	4%	0%	15%
O=C(O)COc1ccc(NC(=O)c2ccc3c(c2)C(=O)N(Cc2ccccc2)C3=O)cc1	17µM*	-1%	21%	/	-1%	-5%
COc1ccc(NC(=O)[C@H](C)NC(N)=O)cc1S(=O)(=O)Nc1cc(C)ccc1Br	-11%	-2%	10%	?	-3%	2%
Cc1cnc(C(=O)Nc2nnc(C)s2)cn1	-14%	23%	?	1%	13%	12%
COc1ccc(/C=N/Nc2nc3ccccc3[nH]2)cc1OC	7.6µM*	?	?	1%[1.84 µM]	11%	?
CN(C)CCn1c2c(c(SCC(=O)NCc3ccccc3)nc1=O)CCCC2	1%	6%	13%	/	2%	2%
COc1ccc(SC[C@H](CC(C)C)N2CCN(CCc3ccccc3)CCC2=O)cc1	19µM*	14%	-12%	/	-3%	0%
CC(C)CN(C(=O)COC(=O)CCC(=O)c1ccc(Cl)cc1)c1c(N)n(Cc2ccccc2)c(=O)[nH]c1=O	3%	-4%	15%	/	3%	-6%
COc1ccc(NC(=O)CCS(=O)(=O)c2cc3c4c(c2)CCN4C(=O)CC3)c(OC)c1	2%	/	/	/	/	/
O=C(Nc1cccc(C(F)(F)F)c1)Nc1ccc2snnc2c1	-7%	/	/	-27%	/	/
O=C(Nc1ccncc1)Nc1ccc(Br)cc1Cl	-13%	0%	-11%	/	-8%	1%
COC(=O)c1nc2n(n1)C(c1cc(OC)ccc1OC)C=C(c1ccc(Br)cc1)N2 (stereo not given)	-11%	/	/	/	/	/
CCCNC(=O)C1CCN(c2cc(C)nc3c(-c4ccc(OC)c(OC)c4)c(C)nn23)CC1	0%	/	/	0%	/	/
CCCS(=O)(=O)NCc1cn2cccc(C)c2n1	-1%	-4%	11%	20%	4%	1%
